Screening data as filed in PubChem BioAssay.
S16 viability: Cell viability qHTS assay in S16 Pmp22-F2sN cells; S16 Pmp22-F2sN Schwann cells viability, CellTiter-Glo, 24 h; 0.48% of 43,000 active; Potency, µM (doses to about 57.5 µM), actives largely listed as cytotoxic; AID 1508642, 2021; further: nearly all actives have a fitted effect of over 65% in size
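Luminescence from CellTiter-Glo, read by CCD camera after a 15 min room-temperature incubation, served as the viability signal. Reporter Schwann cells (S16 Pmp22-F2sN) had been treated with pin-transferred compounds for 24 h at 37C.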
PMP22 txn: Cell-based coincidence reporter assay to measure PMP22 gene transcription in S16 Pmp22-F2sN cells - Primary screen. 2% of 43,000 active. S16 Pmp22-F2sN Schwann cells (luciferase reporters placed in the Pmp22 gene), FLuc/NLuc coincidence luminescence, 24 h. Potency, µM (series often up to 57.5 µM), actives largely listed as inhibitors; active means clear falling dose curves in both reporters; inconclusive means both reporters move, but less clearly or upward; inactive means either reporter flat; the % is the NLuc reporter signal
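Schwann cells carrying the coincidence reporter were exposed to library compounds for 24 h at 37C, then lysed and read for FLuc and, after quenching, NLuc luminescence on a CCD imager.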
p53null 39C tox: qHTS Screen for Compounds that Selectively Target Cancer Cells with p53 Mutations: Cytotoxicity of p53 Null Cells at the Nonpermissive Temperature; AID 904, 2007; H1299 p53-null (neo) cells, 39C, ATPlite viability, 24 h; 0.97% of 55,000 active; Potency, µM (top dose mostly 46.1 µM), usual class: cytotoxic; further: nearly all actives have a fitted effect of over 50% in size
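Temperature-shift cytotoxicity format: compound titrations on p53-null or A138V-expressing H1299 cells held 24 hr at 39C, cell ATP then measured, AC50 from Hill model.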
pS6 MEF inh: Acumen qHTS Assay for Inhibitors of the mTORC1 Signaling Pathway in MEF (Tsc2-/-, p53-/-) Cells: Sytravon. Tsc2-/- p53-/- MEF, phospho-rpS6 immunofluorescence/PI, 24 h. Potency, µM (top dose mostly 38.3 µM), most hits filed as inhibitors. 0.78% of 44,000 active. AID 493208, 2011; further: nearly all actives have a fitted effect of over 50% in size
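Immunofluorescence of rpS6 phosphorylation in Tsc2-/-, p53-/- MEFs after 24 h compound exposure, normalized to propidium iodide signal. Activity is expressed as % positive cells, thresholded with 7.5 nM rapamycin.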
p53null 32C kill: qHTS Screen for Compounds that Selectively Target Cancer Cells with p53 Mutations: Cytotoxicity of p53 Null Cells at the Permissive Temperature; H1299-neo p53 null cells, ATP luminescence, 24 h, 32C; Potency, µM (series often up to 46.1 µM), hits mostly cytotoxic; 0.62% of 55,000 active; further: nearly all actives have a fitted effect of over 55% in size
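Cells lacking p53 (H1299-neo) are plated at 600 per well and allowed to settle overnight at 37C. Test compounds (up to 46 uM) are added and held 24 hours at 32C, then ATP is quantified by luminescence.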
Numbers stand for hits; – = inactive; ? = inconclusive; · = no result shown. An excerpt weighted towards active compounds, which were near 3.2% of everything screened. Unless noted, the call rests on the fitted dose curve; in most records, active means well fitted curve in the direction sought with a large enough effect; inconclusive means small, poorly fitted or top-dose-only effect, or another doubt; inactive means no such curve, though single readings can be large; an effect the other way counts as inactive or inconclusive.

SMILES | S16 viability | PMP22 txn | p53null 39C tox | pS6 MEF inh | p53null 32C kill
COc1ccccc1N1CCN(C(=O)CN2C(=O)COc3ccc(S(=O)(=O)N4CCCCCC4)cc32)CC1 | – | ? | – | – | –
Cc1cccc(-c2nnc(SCC(=O)Nc3nc4c(s3)CCCC4)n2C)c1 | · | · | – | · | –
COc1ccc(CNC(=O)c2ccc(CS(=O)Cc3ccccc3Cl)o2)cc1 (configuration not stated) | – | – | – | – | –
CCc1ccccc1N1CC(c2nc3ccccc3n2CCOc2ccc(Cl)c(C)c2)CC1=O (configuration not stated) | ? | ? | 17.8µM | – | –
O=C(CSc1nc(=O)n(Cc2ccncc2)c2c1CCC2)Nc1cccc(F)c1 | – | ? | – | – | –
CN(C)c1ccc(C(=O)Nc2cccc(-c3nc4cccnc4s3)c2)cc1 | – | ? | – | – | –
O=C(CSc1nnnn1-c1cccc2c1CCCC2)N1CCCC1 | · | · | – | · | –
CCOc1ccc2nc(Cl)c(C3CC(c4ccc(C)cc4)=NN3C(=O)CCC(=O)O)cc2c1 (configuration not stated) | · | · | – | – | –
Cc1cc(S(=O)(=O)C(CNC(=O)COc2ccccc2)c2cccs2)ccc1F (configuration not stated) | – | – | – | – | –
CCc1ccc(NC(=O)Cn2c(=O)n(-c3ccccc3)c(=O)c3ccc(C(=O)NCc4ccc5c(c4)OCO5)cc32)cc1 | – | ? | – | ? | –
O=S(=O)(NCC(c1cccs1)S(=O)(=O)c1ccccc1)c1ccc(F)c(C(F)(F)F)c1 (configuration not stated) | 20µM | ? | – | – | –
CCN(CC)S(=O)(=O)c1ccc2c(c1)c(=O)c(C(=O)NCc1ccccc1Cl)cn2C | – | ? | 5.01µM | – | ?
CCSc1ncc(Cl)c(C(=O)Nc2sc3c(c2C(=O)NCCCOC)CCCC3)n1 | – | – | – | – | –
O=C(Nc1ccc(F)cc1)c1ncn(-c2ccccc2)n1 | – | ? | 32µM | – | ?
CCCCC(=O)OC1=C(C(=O)c2ccccc2)N(CC)S(=O)(=O)c2ccccc21 | – | – | ? | – | –
CCOc1ccc(-c2cc(C(=O)N3CCN(c4ccc(C)cc4)C(C)C3)c3ccccc3n2)cc1 (configuration not stated) | – | – | ? | – | 12.6µM
Cc1cccc(N/C=C/C(=O)c2cccs2)c1C | · | · | · | · | 14µM
CCCCn1c2ccc(F)cc2c2nnc(SCCN(CC)CC)nc21 | – | 15µM | – | ? | –
CCNC(=O)c1c(NC(=O)c2nc(S(=O)(=O)CC)ncc2Cl)sc2c1CCCC2 | 4.5µM | 4.5µM | 25µM | ? | –
Cc1cccc2sc(N(Cc3cccnc3)C(=O)CCS(=O)(=O)c3ccccc3)nc12 | ? | ? | 12.6µM | ? | ?
CC(C)NC(=O)c1cc2c(s1)CCCC2 | · | · | 10µM | · | ?
Cc1noc(C)c1S(=O)(=O)N(CC(=O)Nc1ccc(F)cc1F)c1ccc(C(C)C)cc1 | – | ? | – | – | –
COc1ccc(Cl)cc1NC(=O)CSc1nnc2[nH]c(=O)cc(-c3ccccc3)n12 | – | ? | – | – | 2.5µM
O=C(/C=C/Nc1ccccc1F)c1cccs1 | · | · | · | · | 11.2µM
COc1ccc(OC)c(CCNC(=O)c2c(C)oc3ncn(CC(C)C)c(=O)c23)c1 | – | ? | – | – | –
SMILES | S16 viability | PMP22 txn | p53null 39C tox | pS6 MEF inh | p53null 32C kill
Cc1cc(OCCn2c(C3CC(=O)N(Cc4ccc(F)cc4)C3)nc3ccccc32)ccc1Cl (configuration not stated) | – | ? | – | – | –
CCOc1ccccc1N1CC(c2nc3ccccc3n2CCCCOc2cc(C)ccc2C)CC1=O (configuration not stated) | – | – | 12.6µM | – | ?
CNC(=O)COC(=O)c1ccc([N+](=O)[O-])cc1Cl | · | · | – | · | –
O=C(COc1ccccc1)N(Cc1cccnc1)c1nc2ccc(F)cc2s1 | – | – | – | – | –
O=S(=O)(NCC(c1cccs1)S(=O)(=O)c1ccccc1)c1ccc(F)cc1 (configuration not stated) | 20µM | ? | – | – | –
CCN(C(=O)c1ccco1)c1nnc(-c2ccc(OC)cc2)s1 | · | · | 13µM | · | ?
Cc1ccc(NC(=O)CSc2ccc(-c3ccccn3)nn2)cc1F | – | – | – | 14.7µM | –
CCOc1ccccc1N1CC(c2nc3ccccc3n2CCOc2ccc(C(C)(C)C)cc2)CC1=O (configuration not stated) | – | – | 20µM | ? | ?
COc1ccc(-c2cc(C(F)(F)F)nc(NCCc3ccccc3)n2)cc1 | ? | – | – | – | –
CCOc1ccc(NC(=O)Cn2c(=O)n(-c3ccccc3)c(=O)c3ccc(C(=O)NCc4ccc5c(c4)OCO5)cc32)cc1 | – | ? | 16µM | – | –
COc1ccc(NC(=O)CCCS(=O)(=O)c2nc(-c3ccc(OC)c(OC)c3)cc(C(F)(F)F)n2)cc1OC | 4.5µM | 4.5µM | ? | 12µM | –
Cc1nn(C(=O)c2cccc([N+](=O)[O-])c2C)c(C)c1S(=O)(=O)N1CCOCC1 | – | ? | – | – | –
COc1cc(NC(=O)CSc2ccc(-c3ccccn3)nn2)cc(OC)c1 | – | ? | ? | 13.1µM | –
Cn1cc(CN(C(=O)Nc2ccc(Cl)c(Cl)c2)C2CCCCC2)c2ccccc21 | – | – | – | – | –
Cc1ccc(C)c(Nc2cc(C(=O)NCCCN(C)C3CCCCC3)c3ccccc3n2)c1 | ? | ? | ? | ? | –
CCCCN1C(C(=O)c2ccccc2)=C(OC(C)=O)c2ccccc2S1(=O)=O | ? | ? | 5µM | ? | ?
Clc1cccc(N2CCN(c3ncnc4c3nc3n4CCCC3)CC2)c1 | ? | ? | – | – | –
COc1ccccc1NC(=O)Cn1c(=O)n(CCc2ccccc2)c(=O)c2sc3ccccc3c21 | – | ? | – | – | –
Cc1ccccc1-c1noc(-c2ccccc2OCC(=O)Nc2cccc([N+](=O)[O-])c2)n1 | – | – | – | – | –
COC(=O)Cc1c(C)nc2nc(-c3ccc(C)cc3)[nH]n2c1=O | – | – | ? | – | 10µM
O=C(c1ccc(Nc2nc3ccccc3n3nnnc23)cc1)N1CCN(c2cccc(C(F)(F)F)c2)CC1 | ? | ? | – | – | –
COCc1oc2ccc(NS(=O)(=O)c3ccc(C)cc3)cc2c1C(=O)OC | – | 7.1µM | – | ? | –
COc1ccc(S(=O)(=O)NCC(c2cccs2)S(=O)(=O)c2ccccc2)cc1OC (configuration not stated) | ? | ? | – | – | –
